Laboratory results from PubChem BioAssay (Tox21).
Values joined by “and” are separate entries in the source; they are usually repeats but may differ in a detail not shown here. Identical values can stand only once. Records with an inconclusive call do not appear. A structure can be active in one record and inactive in another. Active and inactive are the calls of the source. Unless noted, the call rests on the fitted dose curve; in most records, active means well fitted curve in the direction sought with a large enough effect in the repeat runs; inconclusive means weak or mixed curves; inactive means no such curve, though single readings can be large; an effect the other way counts as inactive or inconclusive.

Experiments:
[1] = qHTS assay to identify small molecule antagonists of the thyroid receptor (TR) signaling pathway - cell viability counter screen (AID 743064); further: nearly all actives have a fitted effect of over 50% in size; further: potency means the concentration at half of the fitted maximal effect
Procedure, shortened: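 Counter screen for cytotoxicity: compound plus T3 (1 nM final) on GH3.TRE-Luc cells, 23.5 h at 37 °C, then fluorescence viability readout with CellTiter-Fluor.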

[2] = system: thyroid hormone receptor (rat, GH3 cells); assay: qHTS assay to identify small molecule agonists of the thyroid receptor (TR) signaling pathway (AID 743066; calls by dose curve)
[3] = target: Estrogen receptor (Homo sapiens) (UniProt P03372); assay: qHTS assay to identify small molecule antagonists of the estrogen receptor alpha (ER-alpha) signaling pathway (AID 743069; active means well fitted curve in the direction sought with a large enough effect in the signal ratio in the repeat runs, not every such curve was filed as active; the % refers to the signal ratio)
Estrogen receptor (Homo sapiens), sequence (P03372 whole entry, looked up): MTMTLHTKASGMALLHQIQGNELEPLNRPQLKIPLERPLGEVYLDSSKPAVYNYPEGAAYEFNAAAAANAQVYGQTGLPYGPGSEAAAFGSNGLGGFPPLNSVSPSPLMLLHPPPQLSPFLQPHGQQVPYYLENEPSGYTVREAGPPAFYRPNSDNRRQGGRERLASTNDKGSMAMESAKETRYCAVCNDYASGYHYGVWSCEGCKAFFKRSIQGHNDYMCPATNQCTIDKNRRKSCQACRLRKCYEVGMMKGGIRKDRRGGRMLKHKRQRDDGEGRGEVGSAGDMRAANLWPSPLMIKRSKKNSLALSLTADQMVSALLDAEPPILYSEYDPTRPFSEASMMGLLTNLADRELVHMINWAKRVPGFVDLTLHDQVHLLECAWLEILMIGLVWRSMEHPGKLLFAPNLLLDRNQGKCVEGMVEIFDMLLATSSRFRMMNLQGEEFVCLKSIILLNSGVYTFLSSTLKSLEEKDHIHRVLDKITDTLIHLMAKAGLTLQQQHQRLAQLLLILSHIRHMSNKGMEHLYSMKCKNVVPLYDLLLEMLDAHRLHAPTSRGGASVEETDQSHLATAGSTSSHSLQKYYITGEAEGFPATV
Procedure, shortened: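 Estradiol-stimulated ER-alpha-UAS-bla HEK293 cells, 18 hr compound exposure at 37C. LiveBLAzer B/G substrate, 2 hr RT, fluorescence read.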

[4] = qHTS assay to identify small molecule antagonists of the estrogen receptor alpha (ER-alpha) signaling pathway - cell viability counter screen (AID 743074; calls by dose curve;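 further: HEK293 cells carrying ER-alpha-UAS-bla reporter stimulated with 17beta-estradiol; nearly all actives have a fitted effect of over 45% in size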)
[5] = target: Estrogen receptor (Homo sapiens) (UniProt P03372); assay: qHTS assay to identify small molecule agonists of the estrogen receptor alpha (ER-alpha) signaling pathway (AID 743075; calls by dose curve;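 further: HEK293 GripTite cells with ER-alpha and UAS-driven beta-lactamase reporter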)
[6] = target: Estrogen receptor (Homo sapiens) (UniProt P03372); assay: qHTS assay to identify small molecule agonists of the estrogen receptor alpha (ER-alpha) signaling pathway using the BG1 cell line (AID 743079); further: nearly all actives have a fitted effect of over 20% in size; further: potency means the concentration at half of the fitted maximal effect
[7] = qHTS assay to identify small molecule antagonists of the estrogen receptor alpha (ER-alpha) signaling pathway using the BG1 cell line (AID 743080; calls by dose curve;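 further: BG1 cells stimulated with 17beta-estradiol alongside compound; series mostly up to about 70 µM; nearly all actives have a fitted effect of over 25% in size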)
Procedure, shortened: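 Endogenous full-length ER-alpha in BG1-Luc-4E2 cells drives a stably integrated 4×ERE luciferase gene; compounds were tested against 17beta-estradiol over 21.5 h, with luminescence and multiplexed viability fluorescence recorded.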

[8] = qHTS assay to identify small molecule antagonists of the estrogen receptor alpha (ER-alpha) signaling pathway using the BG1 cell line - cell viability counter screen (AID 743081);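 further: compound given together with 17beta-estradiol as the ER stimulus; series mostly up to about 70 µM; nearly all actives have a fitted effect of over 45% in size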
Aromatase (Homo sapiens) = Aromatase (Homo sapiens) (UniProt P11511); assay: qHTS assay to identify aromatase inhibitors (AID 743083); further: nearly all actives have a fitted effect of over 55% in size; further: potency means the concentration at half of the fitted maximal effect; on activity, negative = inhibition: series mostly up to about 70 µM
Aromatase (Homo sapiens), sequence (P11511 whole entry, looked up): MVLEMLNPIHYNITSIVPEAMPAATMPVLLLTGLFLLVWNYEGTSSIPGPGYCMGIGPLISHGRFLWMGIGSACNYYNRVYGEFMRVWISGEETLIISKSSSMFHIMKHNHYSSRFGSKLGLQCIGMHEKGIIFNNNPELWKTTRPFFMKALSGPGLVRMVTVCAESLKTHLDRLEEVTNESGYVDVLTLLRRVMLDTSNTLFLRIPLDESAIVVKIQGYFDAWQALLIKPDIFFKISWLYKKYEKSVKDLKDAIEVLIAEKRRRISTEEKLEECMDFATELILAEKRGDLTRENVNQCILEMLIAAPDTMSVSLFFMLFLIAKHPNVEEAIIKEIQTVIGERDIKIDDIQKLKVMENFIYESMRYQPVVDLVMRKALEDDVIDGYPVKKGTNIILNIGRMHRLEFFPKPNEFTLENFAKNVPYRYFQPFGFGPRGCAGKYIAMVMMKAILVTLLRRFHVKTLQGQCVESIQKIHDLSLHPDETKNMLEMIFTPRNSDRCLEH

[9] = qHTS assay to identify small molecule antagonists of the thyroid receptor (TR) signaling pathway (AID 743065); further: nearly all actives have a fitted effect of over 55% in size; further: potency means the concentration at half of the fitted maximal effect; on activity, negative = inhibition: series mostly up to about 70 µM
Procedure, shortened: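 GH3.TRE-Luc rat pituitary cells carrying two TR response elements driving luciferase were plated for 4 h, given compound plus 1 nM T3 (final), and incubated 23.5 h at 37 C. ONE-Glo luminescence measured reporter inhibition; CellTiter-Fluor fluorescence tracked cytotoxicity.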
On the % scale 0 is the no-effect control and ±100 the full control effect.

O=S(O)CO
inactive: Potency [1] | outcome [2] | outcome [3] | outcome [4] | Potency [5] | outcome [7] | Potency [8] | Potency (Aromatase (Homo sapiens))
active: Potency [6] 26.6 µM

CN1CCN(c2cc3c(cc2F)c(=O)c(C(=O)O)cn3-c2ccc(F)cc2)CC1
inactive: Potency [1] | Potency [9] | outcome [2] | outcome [4] | Potency [8] | Potency (Aromatase (Homo sapiens))

CCc1ccc(O)c(OC)c1
inactive: Potency [1] | Potency [9] | outcome [2] | outcome [4] | Potency [8] | Potency (Aromatase (Homo sapiens))

N=C(N)c1ccccc1
inactive: Potency [1] | Potency [9] | outcome [2] | outcome [4] | Potency [8] | Potency (Aromatase (Homo sapiens))

Nc1c[n+](N2CCOCC2)no1
inactive: Potency [1] | outcome [2] | outcome [3] | Potency [5] | Potency [6] | outcome [7] | Potency [8] | Potency (Aromatase (Homo sapiens))

FC(F)OC(Cl)C(F)(F)F (stereo not drawn)
inactive: Potency [1] | Potency [9] | outcome [2] | outcome [4] | Potency [8] | Potency (Aromatase (Homo sapiens))

CCCCOCCOCCOCc1cc2c(cc1CCC)OCO2
inactive: Potency [1] | outcome [2] | outcome [4] | Potency [8] | Potency (Aromatase (Homo sapiens))

CCCCCCCCCCCCN(CCCCCCCCCCCC)CCCCCCCCCCCC
inactive: Potency [1] | Potency [9] | outcome [2] | outcome [4] | Potency [8] | Potency (Aromatase (Homo sapiens))

NS(=O)(=O)c1ccccc1Cl
inactive: Potency [1] | Potency [9] | outcome [2] | outcome [4] | Potency [8] | Potency (Aromatase (Homo sapiens))

CCCC(=O)O[C@]1(C(=O)CO)CC[C@H]2[C@@H]3CCC4=CC(=O)CC[C@]4(C)[C@H]3[C@@H](O)C[C@@]21C
inactive: Potency [1] | Potency [9] | outcome [2] | outcome [4] | Potency [8] | Potency (Aromatase (Homo sapiens))

CCC(C)S (stereo not drawn)
inactive: activity change, negative = cytotoxic [1] 23.6% [at 3.79 µM] | activity, negative = inhibition [9] 10.9% [at 3.79 µM] | activation [2] 1.37% [at 3.63 µM] | activity change, negative = cytotoxicity [8] 11% [at 3.79 µM] | activity, negative = inhibition (Aromatase (Homo sapiens)) 7.68% [at 3.79 µM]

CN1CC(=O)NC1=N
inactive: Potency [1] | Potency [9] | outcome [2] | outcome [4] | Potency [8] | Potency (Aromatase (Homo sapiens))

CO[C@]12C[C@@H](COC(=O)c3cncc(Br)c3)CN(C)[C@@H]1Cc1cn(C)c3cccc2c13
active: Potency [1] 21.1 µM | Potency [9] 21.1 µM
inactive: outcome [2] | outcome [4] | Potency [8] | Potency (Aromatase (Homo sapiens))

C=CCCCCCCCCC=O
inactive: Potency [1] | outcome [2] | outcome [4] | Potency [5] | Potency [6] | outcome [7] | Potency [8] | Potency (Aromatase (Homo sapiens))

C[N+](C)(C)CCCCCC[N+](C)(C)C
inactive: Potency [1] | Potency [9] | outcome [2] | outcome [4] | Potency (Aromatase (Homo sapiens))

O=C(O)CCCc1ccccc1
inactive: Potency [1] | Potency [9] | outcome [2] | outcome [4] | Potency [8] | Potency (Aromatase (Homo sapiens))

CC(C)(C)c1ccc(O)c(O)c1
inactive and 12.6 µM (active): Potency (Aromatase (Homo sapiens))
inactive: outcome [2] | outcome [4] | Potency [8]
active: Potency [1] 70.9 µM and 56.1 µM | Potency [9] 56.3 µM and 24.3 µM

O=C1CCCC(=O)C1
inactive: Potency [1] | Potency [9] | outcome [2] | outcome [4] | Potency [8] | Potency (Aromatase (Homo sapiens))

COC(=O)c1c(Cl)c(Cl)c(C(=O)OC)c(Cl)c1Cl
inactive: Potency [1] | outcome [2] | outcome [4] | Potency [5] | Potency [6] | outcome [7] | Potency [8] | Potency (Aromatase (Homo sapiens))

O=C(O)CNC(=O)c1ccc([N+](=O)[O-])cc1
inactive: Potency [1] | Potency [9] | outcome [2] | outcome [4] | Potency [8] | Potency (Aromatase (Homo sapiens))

C[C@H]1C[C@@H](O)CC(C)(C)C1
inactive: Potency [1] | Potency [9] | outcome [2] | outcome [4] | Potency [8] | Potency (Aromatase (Homo sapiens))

COC(=O)c1cc(C(=O)OC)cc(S(=O)(=O)O)c1
inactive: Potency [1] | Potency [9] | outcome [2] | outcome [4] | Potency [8] | Potency (Aromatase (Homo sapiens))

COc1ccc2c(c1)c(CC(=O)OCC(=O)O)c(C)n2C(=O)c1ccc(Cl)cc1
inactive: Potency [1] | Potency [9] | outcome [2] | outcome [4] | Potency (Aromatase (Homo sapiens))

CC(C)=CCCC(C)CC(=O)O (stereo not drawn)
inactive: Potency [1] | Potency [9] | outcome [2] | outcome [4] | Potency [8] | Potency (Aromatase (Homo sapiens))

COC(C)(C)CCCC(C)CC=O (stereo not drawn)
inactive: Potency [1] | Potency [9] | outcome [2] | outcome [4] | Potency [8] | Potency (Aromatase (Homo sapiens))

COC(=O)c1ccc(C)cc1C1=NC(C)(C(C)C)C(=O)N1 (stereo not drawn)
inactive: Potency [1] | Potency [9] | outcome [2] | outcome [4] | Potency [8] | Potency (Aromatase (Homo sapiens))

C[N+](C)(C)CC(O)CC(=O)[O-] (stereo not drawn)
inactive: Potency [1] | Potency [9] | outcome [2] | outcome [4] | Potency [8] | Potency (Aromatase (Homo sapiens))

C=CCOCC(CC)(CO)COCC=C
inactive: Potency [1] | Potency [9] | outcome [2] | Potency [8]

O=c1[nH]c(=O)n([C@H]2C[C@H](O)[C@@H](CO)O2)cc1I
inactive: Potency [1] | Potency [9] | outcome [2] | outcome [4] | Potency [8] | Potency (Aromatase (Homo sapiens))

CN(C(=O)c1c(O)c2ccccc2n(C)c1=O)c1ccccc1
inactive: Potency [1] | Potency [9] | outcome [2] | outcome [4] | Potency [8] | Potency (Aromatase (Homo sapiens))

CCCCOCCOCCOCCCC
inactive: Potency [1] | Potency [9] | outcome [2] | outcome [4] | Potency [8] | Potency (Aromatase (Homo sapiens))

NC(=O)c1ccc([N+](=O)[O-])cc1
inactive: Potency [1] | Potency [9] | outcome [2] | outcome [4] | Potency [8] | Potency (Aromatase (Homo sapiens))

CC(=O)OCC(=O)[C@@]1(O)CCC2C3CCC4=CC(=O)CC[C@]4(C)C3[C@@H](O)C[C@@]21C (stereo partly drawn)
inactive: Potency [1] | Potency [9] | outcome [2] | outcome [4] | Potency [8] | Potency (Aromatase (Homo sapiens))

CCOc1ccc(C(=O)OCCN(CC)CC)cc1
inactive: Potency [1] | Potency [9] | outcome [2] | outcome [4] | Potency [8] | Potency (Aromatase (Homo sapiens))

CC(=O)N(CC(O)CO)c1c(I)c(C(=O)NCCO)c(I)c(C(=O)NCC(O)CO)c1I (stereo not drawn)
inactive: Potency [1] | Potency [9] | outcome [2] | Potency [8] | Potency (Aromatase (Homo sapiens))

CCCCCCCCS(=O)(=O)Cl
inactive: Potency [1] | Potency [9] | outcome [2] | outcome [4] | Potency [8] | Potency (Aromatase (Homo sapiens))

NC(CSCC(=O)O)C(=O)O (stereo not drawn)
inactive: Potency [1] | outcome [2] | outcome [3] | outcome [4] | Potency [5] | Potency [6] | outcome [7] | Potency [8] | Potency (Aromatase (Homo sapiens))

COC(=O)[C@@H](N)Cc1ccc(O)c(O)c1
active: Potency [1] 21.1 µM | Potency [9] 23.7 µM
inactive: outcome [2] | outcome [4] | Potency (Aromatase (Homo sapiens))

CCO[Si](CCC1CCC2OC2C1)(OCC)OCC (stereo not drawn)
inactive: Potency [9] | outcome [2] | outcome [3] | outcome [4] | Potency [5] | Potency [6] | Potency [8] | Potency (Aromatase (Homo sapiens))

CCOC(=O)CC(C)=O
inactive: Potency [9] | outcome [2] | Potency [8]
